Reference: PubChem BioAssay
Where “and” joins values, the source holds several entries; their conditions need not be identical. Identical values can stand only once. Where a SMILES comes first, the peptide text is derived from it.

What was measured:
[1] = system: Botulinum neurotoxin type F light chain protease (Clostridium botulinum); assay: Clostridium botulinum type F light chain protease inhibitors, microsphere substrate cleavage, validation (AID 588459); settings: multiplex microsphere protease substrate cleavage assay, flow cytometry; at 10 µM; stronger effect = higher value
[2] = target: Botulinum neurotoxin type A (Clostridium botulinum) (UniProt P0DPI0); assay: BoNT/A light chain protease inhibitors, biochemical, multiplex microsphere flow cytometry, validation set (AID 588460); settings: at 10 µM, stronger effect = higher value
[3] = target: Lethal factor (Bacillus anthracis) (UniProt P15917); assay: Bacillus anthracis lethal factor inhibition, microsphere flow cytometry protease assay, validation at 10 µM (AID 588461); settings: multiplex microsphere protease cleavage assay, stronger effect = higher value

Measured: inhibition

OC(CCN1CCCCC1)(c1ccccc1)c1ccccc1
inactive: [1] 0.9% | [2] 0.5% | [3] -0.2%

NC(=O)OCC(COC(N)=O)c1ccccc1
inactive: [1] -1% | [2] -1.7% | [3] -2.1%

CCOC(=O)Cc1c(C)nc(N)[nH]c1=O
inactive: [1] 2.8% | [2] 0.8% | [3] -3.1%

CN(C)CCCN1c2ccccc2Sc2ccc(Cl)cc21
inactive: [1] -3.6% and 2.8% | [2] 0.6% | [3] -0.5% and 0.1%

O=C(NO)c1ccccc1O
inactive: [1] 3.3% | [2] 2% | [3] -4%

Cc1ccc(N(CC2=NCCN2)c2cccc(O)c2)cc1
inactive: [1] -1.3% and 3.1% and -7.5% | [2] -1.3% and -1.2% and -1.7% | [3] -2.4% and -9.5% and -5.2%

NC(CO)C(=O)NNCc1ccc(O)c(O)c1O (configuration not stated)
inactive: [1] -15.8% | [2] -11.2% | [3] -25.4%

CCC(=O)Nc1ccc(C(=O)N2CCN(C(=O)c3ccco3)CC2)cc1
inactive: [1] -2.6% | [2] -1.9% | [3] -2.7%

CCc1cc(=O)oc2cc(OCc3nn[nH]n3)ccc12
inactive: [1] -0.5% | [2] -1.3% | [3] 1.9%

Cc1cc(=O)c2c(O)c(O)ccc2o1
inactive: [1] 1.8% | [2] 2.5% | [3] -0.2%

Cc1ccccc1NC(=O)C1c2ccccc2Oc2ccccc21
inactive: [1] 0.4% | [2] -0.3% | [3] 6.3%

O=C(CCC(=O)c1cccs1)c1cccs1
inactive: [1] 3.2% | [2] -1.4% | [3] -3.3%

CC(C)OC(=O)C1C2C=CC3(CN(CC4CCCO4)C(=O)C13)O2 (configuration not stated)
inactive: [1] 0.2% | [2] 0.8% | [3] -2.9%

CCc1cccc2c3c([nH]c12)C(CC)(CC(=O)O)OCC3 (configuration not stated)
inactive: [1] -3.9% | [2] -0.3% | [3] -0.8%

COc1cc(C(=O)OCCCN(C)C)cc(OC)c1OC
inactive: [1] -0.2% | [2] -0.5% | [3] 1.8%

CN1C(=O)C(O)(CC(=O)/C=C/C=C/c2ccccc2)c2ccccc21 (configuration not stated)
inactive: [1] -1.9% | [2] -0.3% | [3] -0.3%

Nc1ccc(S(=O)(=O)c2ccc(N)cc2)cc1
inactive: [1] -2.8% | [2] -2.5% | [3] 4.9%

Cc1ccc(Cl)c(Nc2ccccc2C(=O)O)c1Cl
inactive: [1] -4.5% | [2] 0.2% | [3] 0.3%

COc1cccc(OCc2nnc(-c3cccs3)o2)c1
inactive: [1] 1.2% | [2] -0.7% | [3] 1.3%

C[C@]12CC[C@@H]3c4ccc(O)cc4[C@@H](O)C[C@H]3[C@@H]1CC[C@@H]2O
inactive: [1] 3.3% | [2] -0.4% | [3] 0.8%

COc1ccc2[nH]c(=O)c3c(c2c1)OC(C)(C)C=C3
inactive: [1] 1.1% | [2] 0.3% | [3] -4.6%

CC(=O)Nc1ccc(OS(=O)(=O)c2c(C)cc(C)cc2C)cc1
inactive: [1] -3.3% | [2] -1% | [3] -0.9%

CN(CCCN1CCOCC1)Cc1cn(C)nc1-c1ccccc1F
inactive: [1] 0% | [2] -0.8% | [3] -6.1%

Cc1ccccc1-c1coc2cc(O)ccc2c1=O
inactive: [1] -3.4% | [2] 0.2% | [3] 1.6%

CCOc1ccc2nc(NC(=O)NC3CCCCC3)sc2c1
inactive: [1] 0% | [2] -1.5% | [3] -3.9%

O=C(CCNNC(=O)c1ccncc1)NCc1ccccc1
inactive: [1] 4.1% | [2] 0.9% | [3] 5.5%

Cn1c2ccccc2c2cc(/C=C(\NC(=O)c3ccccc3)C(=O)O)ccc21
inactive: [1] -0.2% | [2] 0.3% | [3] 4.6%

CC(C)c1ccc(NC(=O)CNS(=O)(=O)c2ccc(F)cc2)cc1
inactive: [1] 1.6% | [2] -0.9% | [3] 2.8%

OCCN(CCO)c1nc(N2CCCCC2)c2nc(N(CCO)CCO)nc(N3CCCCC3)c2n1
inactive: [1] 4.8% | [2] 0.9% | [3] 8.5%

CN(C)c1ccc(CNCCC(Cc2ccccc2)c2ccco2)cc1 (configuration not stated)
inactive: [1] -4.5% | [2] -0.8% | [3] -8.8%

O=C1C(=O)c2ccccc2C(O)=C1c1ccccc1F
inactive: [1] 4.6% | [2] 0.5% | [3] -1.5%

CCCC(=O)Nc1ccc(OCC(O)CNC(C)C)c(C(C)=O)c1 (configuration not stated)
inactive: [1] 2% | [2] 1.1% | [3] -26.9%

COc1ccc(OC(C)C(=O)Nc2ccccc2F)cc1 (configuration not stated)
inactive: [1] 0.8% | [2] -0.2% | [3] 1.9%

CCC(C)NCCOCCOc1ccc(Cl)cc1Br (configuration not stated)
inactive: [1] 0.5% | [2] 0.2% | [3] -2.1%

Cn1cc(CN2CCCC(CO)(Cc3cccc(Cl)c3)C2)cn1 (configuration not stated)
inactive: [1] 4.8% | [2] 1.3% | [3] -5.4%

C=CCc1ccc(OCC(O)COc2ccc(CC=C)cc2OC)c(OC)c1
inactive: [1] 5.2% | [2] -0.2% | [3] -6.2%

COc1ccc(C(Cl)=C(c2ccc(OC)cc2)c2ccc(OC)cc2)cc1
inactive: [1] 1.5% | [2] -0.6% | [3] -1.1%

CCCN1CCC(NC(=O)Nc2ccc(Br)cc2)CC1
inactive: [1] 0.5% | [2] -1.7% | [3] -2%

COc1ccc(NC(=O)CC2C(=O)N(C)C(=S)N2Cc2ccncc2)cc1 (configuration not stated)
inactive: [1] -2.7% | [2] -1.6% | [3] -9.6%

CC(=O)N1CCN(c2ccc(NC(=O)/C=C/c3ccccc3)cc2)CC1
inactive: [1] 4.3% | [2] -0.3% | [3] -2.2%

COc1ccc(C(=O)Nc2ccccc2C(=O)NC(Cc2c[nH]c3ccccc23)C(=O)O)cc1 (configuration not stated)
inactive: [1] -0.8% | [2] 0.5% | [3] 0%

NC(=O)c1ncn([C@@H]2O[C@H](CO)[C@@H](O)[C@H]2O)c1O
inactive: [1] -1.3% | [2] -1.9% | [3] -13.3%

Cc1cccc2c(C(=O)O)cc(-c3cccnc3)nc12
inactive: [1] -2.3% | [2] -0.5% | [3] -6.1%

CCOC(=O)Cn1c(C)cc(=O)c2ccccc21
inactive: [1] 6.3% | [2] 1.7% | [3] 9.6%

Cc1ccc(S(=O)(=O)n2ccnc2)cc1C
inactive: [1] 1.4% | [2] -0.3% | [3] -1.7%

CC(=O)c1ccc(CCCCCCCCCC(=O)O)s1
inactive: [1] 1.9% | [2] 0.3% | [3] -1%

O=C(CN1C(=O)C2CCc3[nH]c4ccccc4c3C2C1=O)N1CCCC1 (configuration not stated)
inactive: [1] 0.5% | [2] 1.1% | [3] 4.3%

CC12CCC(C(=O)N3CCc4ccccc43)(CC1=O)C2(C)C (configuration not stated)
inactive: [1] 0.6% | [2] -0.7% | [3] -0.2%

C#CCN(C)Cc1ccccc1
inactive: [1] 2.5% | [2] -0.5% | [3] -2.8%

O=C(/C=C/c1c[nH]c2ccccc12)c1cccc2ccccc12
inactive: [1] 5.1% | [2] 2.4% | [3] -6.2%

CN1CCN(CC/C=C2/c3ccccc3Sc3ccc(S(=O)(=O)N(C)C)cc32)CC1
inactive: [1] 3.2% | [2] 0.9% | [3] 0%

CC1(C)CC(=O)C(C(=O)CCCCC(=O)C2C(=O)CC(C)(C)CC2=O)C(=O)C1
inactive: [1] 1.2% | [2] 0.8% | [3] -5.7%

CC(=O)NC(CC(C)C)C(=O)NC(Cc1ccccc1)C(N)=O (stereo not drawn) (Ac-Leu-Phe-NH2; configuration not given here)
inactive: [1] 3.1% | [2] 0.2% | [3] -1.4%

CNCCc1ccccn1
inactive: [1] 1.1% | [2] 1.1% | [3] -8.2%

c1cnc(N2CCN(Cc3ccc4c(c3)OCO4)CC2)nc1
inactive: [1] -2.3% | [2] -1.4% | [3] -5.5%

O=C(CCCCCCCC(=O)c1ccccc1)c1ccccc1
inactive: [1] -2% | [2] -2.3% | [3] -9.8%

O=C(NCc1ccco1)/C(=C\C=C\c1ccccc1)NC(=O)c1ccccc1Br
inactive: [1] -0.5% | [2] 0% | [3] 1.6%

Cc1ccc(N2C(=O)c3ccccc3C2=O)cc1C
inactive: [1] -0.3% | [2] 0.5% | [3] -0.8%

CC1(C)C2CCC1(C(=O)O)c1nc3ccccc3nc12 (configuration not stated)
inactive: [1] -0.2% | [2] -0.9% | [3] -0.2%

COc1ccc(C2OC[C@H]3O[C@H](O)[C@H](NC(C)=O)[C@@H](O)[C@@H]3O2)cc1 (some centres not stated)
inactive: [1] -3.6% | [2] -1.7% | [3] -9.6%

O=C1c2ccccc2N2C(=O)c3ccccc3C2N1Cc1ccco1 (configuration not stated)
inactive: [1] 3.3% | [2] 0.7% | [3] 2.8%

CC1(C)C(=O)OC(c2cccs2)C2(CCCCC2)C1=O (configuration not stated)
inactive: [1] -2.1% | [2] -1.3% | [3] -6.2%

CCOc1ccc2ccccc2c1CNc1nnnn1C
inactive: [1] -0.1% | [2] -1.2% | [3] -1.5%

O=C(Cc1ccc(Br)cc1)c1ccc(O)cc1O
inactive: [1] -3.5% | [2] -0.4% | [3] -5.4%
